# Data reported in PubChem BioAssay AID903 (National Center for Advancing Translational Sciences (NCATS), 2007).
# About 340 (0.62%) of roughly 55,000 compounds were called active. Roughly 3% stayed inconclusive and do not appear here. Calls come from the whole dose curve; as a rule, active = well fitted cell-killing curve with a large enough effect; inconclusive = small, poorly fitted or top-dose-only effect; inactive = no such curve, though single readings can be large or run the other way. The sample as a whole holds a higher share of actives than the screen did.
# Assay: qHTS Screen for Compounds that Selectively Target Cancer Cells with p53 Mutations: Cytotoxicity of p53 Null Cells at the Permissive Temperature; note: nearly all actives have a fitted effect of over 55% in size
# Settings: H1299-neo p53 null cells, ATP luminescence, 24 h, 32C; series mostly up to 46.1 µM; activity change, negative = cytotoxicity: at the top concentration
# Outline: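 H1299-neo, 600 cells/well; overnight 37C; cpd up to 46 uM, 24 h at 32C; ATPlite luminescence after 20 min RT; normalized to DMSO (0%) and tamoxifen 100 uM (100% kill); Hill-fit AC50.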
# Potency is the fitted concentration of half-maximal effect.
SMILES,"activity change, negative = cytotoxicity",Potency
COC(=O)/C(NC(C)=O)=C(\C)c1ccc(Cl)cc1,4.98% (inactive),–
Cc1ccc(NC(=S)N2CCN(c3ncccn3)CC2)cc1C,-16.9% (inactive),–
O=C(CSc1nc2nccnc2c(=O)n1CCc1c[nH]c2ccccc12)Nc1ccccc1F,34% (inactive),–
CC(C)NC(=S)N1CCN(S(C)(=O)=O)CC1,-2.79% (inactive),–
Brc1ccc(-c2csc(N/N=C/c3ccc4c(c3)OCO4)n2)cc1,-5.38% (inactive),–
CCC(CC)c1nn2cc(-c3ccccc3)nc2s1,–,6.31 µM (active)
Cc1ccc(C)n1-c1nnc(N2CCC(C(=O)NCc3ccccc3Cl)CC2)s1,9.93% (inactive),–
O=C(NCc1ccccc1)C1CCN(S(=O)(=O)c2ccc3[nH]c(=O)ccc3c2)CC1,2.92% (inactive),–
Cc1cc(=O)n(CC(=O)Nc2cccc([N+](=O)[O-])c2)c(-n2nc(C)cc2C)n1,-0.133% (inactive),–
Cc1cccc(-n2ncc(C(=O)N3CCC(C)CC3)c2C2CCN(C(=O)OC(C)(C)C)CC2)c1,2.94% (inactive),–
O=C(Nc1ccccc1F)c1ccccc1-c1ccccc1,-0.487% (inactive),–
O=C(CSc1nccn1Cc1ccc(Cl)cc1)NCc1ccccc1,7.59% (inactive),–
O=C(Nc1c2c(nc3ccccc13)CCCC2)c1ccccc1Br,-2.95% (inactive),–
O=C(NCC(c1ccc(Cl)cc1)N1CCOCC1)c1ccccc1F (stereo not given),0.172% (inactive),–
Cc1ccc(C2CCN(C(=O)c3cnn(-c4ccccc4Cl)c3C3CCN(C(=O)OC(C)(C)C)CC3)C2)cc1 (stereo not given),5.82% (inactive),–
Cn1nnc2c(N3CCN(c4ccccc4)CC3)ncnc21,2.99% (inactive),–
CCCn1c(=N)c(C(=O)NCc2ccccc2)cc2c(=O)n3cccc(C)c3nc21,11% (inactive),–
COc1ccc(OC)c2sc(N3CCN(C(=O)C4COc5ccccc5O4)CC3)nc12 (stereo not given),-3.09% (inactive),–
COc1ccc(N2CCN(c3cc(C)nc4nncn34)CC2)cc1,0.606% (inactive),–
Cc1nc2ccc(S(=O)(=O)N(CC(=O)Nc3ccc(F)cc3)Cc3ccccc3)cc2s1,-15.1% (inactive),–
Cn1c(=O)c2c(nc(Oc3ccc(C#N)cc3)n2Cc2ccc(Cl)cc2Cl)n(C)c1=O,9.69% (inactive),–
CCn1c(SCC(=O)Nc2ccc(C)cc2)nc2nc3c(cc2c1=O)CCCC3,-14.2% (inactive),–

SMILES,"activity change, negative = cytotoxicity",Potency
CCCOc1ccc(C2c3c(-c4ccccc4O)n[nH]c3C(=O)N2Cc2cccnc2)cc1 (stereo not given),38.5% (inactive),–
O=C(COc1ccccc1)OCc1cc(=O)n2nc(-c3cccs3)sc2n1,–,inactive
O=c1c2cccnc2n(Cc2cccc(F)c2)c(=O)n1Cc1ccccc1Cl,-7.53% (inactive),–
O=S(=O)(c1ccc(Br)cc1)c1nnn2c1nc(N1CCOCC1)c1sccc12,0.31% (inactive),–
Cc1ccc(CNC(=O)CCNS(=O)(=O)c2ccc3c(c2)oc(=O)n3C)cc1,-2.38% (inactive),–
Brc1ccc(-c2noc(-c3ccccc3)n2)o1,-13.7% (inactive),–
CC(=O)c1cccc(NC(=O)CSc2nc3c(c(=O)[nH]2)CCC3)c1,7.62% (inactive),–
CCOC(=O)c1cccc(NS(=O)(=O)c2cn(C)c(C)n2)c1,-3.89% (inactive),–
CCNC(=O)Cn1nc(C)n2c(cc3c(OC)cccc32)c1=O,-6.05% (inactive),–
C/C=C/c1ccc(OCCOc2ccc(C=O)cc2OC)c(OC)c1,-1.57% (inactive),–
Cc1nn(-c2nc(-c3ccccc3)cc(C(F)(F)F)n2)c(C)c1Cl,5.91% (inactive),–
O=C(NCc1ccc(F)cc1)c1ccc(Cn2c(SCc3ccc(F)cc3)nc3cccnc32)cc1,-23.4% (inactive),–
Cc1ccc(Cl)cc1NC(=O)CCC(=O)N1CC(C)Sc2ccccc21 (stereo not given),3.24% (inactive),–
CCC(C(=O)Nc1cccc(-c2nc3cccnc3s2)c1C)c1ccccc1 (stereo not given),5.41% (inactive),–
Cc1csc2nc(COc3ccc(NC(=O)COc4ccccc4)cc3)cc(=O)n12,-5.31% (inactive),–
CC(=O)c1ccc(NC(=O)Nc2ccc([N+](=O)[O-])cc2C)cc1,-16.8% (inactive),–
O=C(Nc1ccc(Br)cc1)c1cc2nc(-c3ccccc3)cc(-c3ccccc3)n2n1,1.89% (inactive),–
Cc1ccccc1Nc1nn2c(=O)c3ccc(C(=O)NCCc4ccc(Cl)cc4)cc3nc2s1,-15.5% (inactive),–
COc1ccc(-n2ccn(CC(=O)Nc3ccc(C)c(C)c3)c(=O)c2=O)cc1OC,8.42% (inactive),–
COc1cccc(CNC(=O)c2ccc3c(c2)N(Cc2ccc(C(F)(F)F)cc2)C(=O)c2ccccc2S3)c1OC,17.9% (inactive),–
O=S(=O)(c1ccc(Br)cc1)c1nnn2c1nc(NC1CCCCCC1)c1sccc12,2.98% (inactive),–
O=C(NCc1ccccc1Cl)C1=Cc2cc(Br)ccc2OC1,33.2% (inactive),–

SMILES,"activity change, negative = cytotoxicity",Potency
CCNC(=S)N1CCC(c2nc3cc(C)c(C)cc3[nH]2)CC1,8.34% (inactive),–
CCOC(=O)c1c(C)[nH]c(CCC(=O)NCCCN2CCN(c3cc(C)ccc3C)CC2)c1C,9.67% (inactive),–
CCOc1ccc(CNC(=O)CCc2c(C)nn(-c3ccc(N4CCCCC4)nn3)c2C)cc1,-15.4% (inactive),–
CC(C)Cn1c(C2CC(=O)N(c3ccccc3Cl)C2)nc2ccccc21 (stereo not given),1.17% (inactive),–
O=C(OCc1cc(=O)n2nc(C3CC3)sc2n1)c1ccccc1Cl,-2.28% (inactive),–
COc1ccc(-c2nc(SCC(=O)N3CCCCC3C)n[nH]2)cc1 (stereo not given),-7.2% (inactive),–
COC(=O)c1ccc(NC(=O)CSc2nncc3ccc(OC)c(OC)c23)cc1,-6.26% (inactive),–
COc1cccc(C2C(C(=O)Nc3ccc(C)cc3C)=C(C)Nc3c(C(=O)Nc4ccccc4)cnn32)c1 (stereo not given),30.5% (inactive),–
CCOc1ccc(C(=O)Nc2ccc3nc4c(c(Nc5ccccc5OC)c3c2)CCCC4)cc1,-13% (inactive),–
O=C(Nc1ccc(OC(F)(F)F)cc1)C1CCCN(S(=O)(=O)c2ccc(Br)s2)C1 (stereo not given),1.93% (inactive),–
C/C(CC(=O)Nc1ccc(Cl)cc1)=N\NC(=O)C(=O)NCCO,-8.76% (inactive),–
CCCOc1ccc(-c2cccc(NS(=O)(=O)c3ccccc3)c2)nn1,22.4% (inactive),–
O=C(NC1CC(=O)N(c2ccc(Cl)cc2)C1)C1CCCC1 (stereo not given),3.83% (inactive),–
Cc1ccccc1CSCCNC(=O)c1ccc(Cl)c(S(=O)(=O)N2CCOCC2)c1,7.74% (inactive),–
Cc1ccc(CN2CCC(CNC(=O)c3cnn(-c4ccccc4Cl)c3C3CCN(C(=O)OC(C)(C)C)CC3)CC2)cc1,15.7% (inactive),–
Cc1ccc(-n2c(CNc3ccc(F)cc3)nnc2SCC(=O)N2CCOCC2)cc1,-5.26% (inactive),–
CCOc1ccc(NC(=O)c2cnn(-c3ccccc3)c2-n2cccc2)cc1,60.8% (inactive),–
COc1cccc(C(c2c(O)cc(C)n(Cc3ccco3)c2=O)N2CCN(c3ccccc3)CC2)c1 (stereo not given),-0.758% (inactive),–
c1ccc(-c2noc(-c3cccs3)n2)nc1,–,10 µM (active)
CCCCn1c(=O)c2oc3ccccc3c2n(CC(=O)Nc2ccccc2OC)c1=O,-9.59% (inactive),–
CCOc1ccccc1C(=O)Nc1ccc(S(=O)(=O)N2CCCCC2c2cccnc2)cc1 (stereo not given),3.25% (inactive),–
